Measured values published in PubChem BioAssay (Tox21).
Records with an inconclusive call do not appear. The source made the active and inactive calls. Unless noted, calls follow the shape of the dose curve; as a rule, active = well fitted curve in the direction sought with a large enough effect in the repeat runs; inconclusive = weak or mixed curves; inactive = no such curve, though single readings can be large; an effect the other way counts as inactive or inconclusive.

Legend:
[1] = qHTS assay to identify small molecule antagonists of the estrogen related receptor signaling pathway with the pleiotropic PPARgamma coactivator (PGC) from Tox21 10K library - cell viability counter screen (AID 1224840; active = well fitted cell-killing curve with a large enough effect in the repeat runs, not every such curve was filed as active; also: nearly all actives have a fitted effect of over 40% in size)
Outline: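 Following seeding of 2,000 PGC/ERR cells/well and 6 hours' incubation, test compounds were delivered in DMSO. The plates then sat 17.5 hours at 37 C before a fluorogenic live-cell protease reagent (CellTiter-Fluor) was read after 30 min.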

[2] = biological target: Thyrotropin receptor (Homo sapiens) (UniProt P16473); test: qHTS assay to identify small molecule agonists of the thyroid stimulating hormone receptor (TSHR) signaling pathway (AID 1224843; calls by dose curve; also: nearly all actives have a fitted effect of over 45% in size)
Chain of Thyrotropin receptor (Homo sapiens) (P16473 whole entry, looked up): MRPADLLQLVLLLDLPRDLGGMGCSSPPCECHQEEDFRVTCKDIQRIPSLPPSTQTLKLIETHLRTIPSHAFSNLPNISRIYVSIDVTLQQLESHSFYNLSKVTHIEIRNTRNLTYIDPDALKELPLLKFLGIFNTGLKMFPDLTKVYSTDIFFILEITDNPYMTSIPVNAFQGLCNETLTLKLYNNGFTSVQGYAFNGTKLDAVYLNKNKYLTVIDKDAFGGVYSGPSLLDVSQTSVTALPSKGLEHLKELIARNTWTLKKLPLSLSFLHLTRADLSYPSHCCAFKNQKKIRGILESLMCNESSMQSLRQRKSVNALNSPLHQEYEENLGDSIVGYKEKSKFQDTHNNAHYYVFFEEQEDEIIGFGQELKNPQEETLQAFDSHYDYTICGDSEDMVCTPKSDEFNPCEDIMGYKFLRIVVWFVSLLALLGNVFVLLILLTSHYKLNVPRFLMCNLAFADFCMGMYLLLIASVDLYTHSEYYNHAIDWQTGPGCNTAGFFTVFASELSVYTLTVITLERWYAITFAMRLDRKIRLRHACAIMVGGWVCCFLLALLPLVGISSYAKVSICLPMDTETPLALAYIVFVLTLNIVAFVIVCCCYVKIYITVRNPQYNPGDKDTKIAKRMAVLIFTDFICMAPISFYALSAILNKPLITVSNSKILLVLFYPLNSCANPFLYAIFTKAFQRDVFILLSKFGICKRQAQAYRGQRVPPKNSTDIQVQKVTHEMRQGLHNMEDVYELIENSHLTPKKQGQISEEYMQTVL
Outline: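 TSHR-HEK293 cells in agonist mode, 30 min room-temperature step, then cAMP measured by competitive HTRF (cAMP-d2 with anti-cAMP cryptate) after 1 h at room temperature. Tested at 15 concentrations in triplicate.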

[3] = qHTS assay to identify small molecule agonists of the hypoxia (HIF-1) signaling pathway - cell viability counter screen (AID 1224844; calls by dose curve; also: nearly all actives have a fitted effect of over 50% in size)
Outline: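 Cells (HRE-bla ME-180, 2,000 per well) sat 5 hrs at 37C, got compound for 17 hrs, were read for CCF4-AM FRET, and were finally lysed with CellTiter-Glo for a 30 min room-temperature luminescence read.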

[4] = qHTS assay to identify small molecule agonists of H2AX (AID 1224845; active = well fitted activation curve with a large enough effect in the signal ratio in the repeat runs, not every such curve was filed as active; the % refers to the signal ratio)
Outline: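 Wild-type CHO-K1 cells, plated overnight, exposed 3hr at 37C to 15 concentrations (0.76% DMSO final). Lysed, then HTRF anti-pH2AX (S139) cryptate and anti-H2AX-d2 antibodies, 24 hr room temperature; 665/620 nm emission read.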

[5] = qHTS assay to identify small molecule agonists of the hypoxia (HIF-1) signaling pathway (AID 1224846; active = well fitted activation curve with a large enough effect in the signal ratio in the repeat runs, not every such curve was filed as active; the % refers to the signal ratio)
Outline: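 A low-serum medium (0.5% dialyzed FBS) holding 2,000 HRE-bla ME-180 cells per well is preincubated for 5 hrs, dosed with compounds by pintool, and kept a further 17 hrs at 37C, 5% CO2 before CCF4-AM FRET detection of beta-lactamase.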

[6] = qHTS assay to identify small molecule agonists of H2AX - cell viability counter screen (AID 1224847; calls by dose curve; also: top concentration of the series differs between compounds; nearly all actives have a fitted effect of over 30% in size)
Outline: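 Counter-screen for viability: CellTiter-Glo ATP luminescence read after 3 h compound treatment (15-point titration, 0.76% DMSO final) of CHO-K1 cells at 37C, with 30 min room-temperature reagent incubation.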

[7] = qHTS RealTime-Glo MT Cell Viability Assay in HepG2 cells - 24 hour (AID 1224867); also: nearly all actives have a fitted effect of over 50% in size
Outline: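 Real-time, nonlytic viability: 600 HepG2 cells/well mixed with NanoLuc enzyme plus prosubstrate; 5 h settle, compound (DMSO) added by pintool; luminescence monitored over 40 h at 37 C.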

[8] = qHTS RealTime-Glo MT Cell Viability Assay in HEK293 cells - 32 hour (AID 1224868); also: top concentration of the series differs between compounds; nearly all actives have a fitted effect of over 50% in size
Outline: (§1)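 Cells + reagent dispensed (600 cells/well, HEK293) → 5 h at 37 C/5% CO2 → 23 nL compound in DMSO pinned → 40 h at 37 C → luminescence read at 0, 8, 16, 24, 32, 40 h.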

[9] = A CellTox Green Cytotoxicity Assay to monitor cytotoxicity in HEK293 cells - 0 hour (AID 1224869); also: nearly all actives have a fitted effect of over 50% in size
Outline: (§2)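 Fluorescence intensity, read at 0, 8, 16, 24, 32 and 40 h of compound treatment, reflected dye binding to DNA of dead HEK293 cells; compounds (23 nL, DMSO) were added 5 h after plating cells with reagent.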

[10] = qHTS RealTime-Glo MT Cell Viability Assay in HepG2 cells - 40 hour (AID 1224870); also: nearly all actives have a fitted effect of over 50% in size
Outline: (§3)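 HepG2 cells (600/well) mixed with RealTime-Glo MT reagent, settled 5 h at 37 C/5% CO2 before compound addition. Nonlytic NanoLuc luminescence from viable-cell prosubstrate reduction read repeatedly during 40 h treatment at 37 C.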

[11] = A CellTox Green Cytotoxicity Assay to monitor cytotoxicity in HEK293 cells - 40 hour (AID 1224871); also: nearly all actives have a fitted effect of over 45% in size
Outline: as §2

[12] = qHTS RealTime-Glo MT Cell Viability Assay in HEK293 cells - 16 hour (AID 1224872)
Outline: as §1

[13] = qHTS RealTime-Glo MT Cell Viability Assay in HepG2 cells - 8 hour (AID 1224873); also: nearly all actives have a fitted effect of over 55% in size
Outline: as §3

[14] = qHTS RealTime-Glo MT Cell Viability Assay in HEK293 cells - 40 hour (AID 1224874); conditions: RealTime-Glo luminescence; max response: hits give low values; also: nearly all actives have a fitted effect of over 50% in size
Outline: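 Viable HEK293 cells reduce a cell-permeant prosubstrate; the product diffuses out and is consumed by NanoLuc in the medium to give light. Compounds went in after a 5 h incubation and plates were read over the treatment course.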

[15] = A CellTox Green Cytotoxicity Assay to monitor cytotoxicity in HEK293 cells - 24 hour (AID 1224875); also: series mostly up to about 77 µM; nearly all actives have a fitted effect of over 45% in size
Outline: as §2

[16] = qHTS assay to identify small molecule agonists of the estrogen related receptor signaling pathway with the pleiotropic PPARgamma coactivator (PGC) from Tox21 10K library (AID 1224842); also: nearly all actives have a fitted effect of over 15% in size
Outline: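 PGC/ERR reporter cell line, 2,000 cells per well, incubated 6 h at 37 C before 23 nL compound in DMSO was added. After 18 h at 37 C, One-Glo luminescence read following 30 min at room temperature.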

[17] = qHTS assay to identify small molecule antagonists of the estrogen related receptor (ERR) signaling pathway from Tox21 library (AID 1224848); also: nearly all actives have a fitted effect of over 50% in size
Outline: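 ERR reporter cell line (from NTP) seeded 2,000 cells/well, rested 6 h at 37 C/5% CO2, then pin-dosed with compounds in DMSO. After 18 h at 37 C, ONE-Glo added; luminescence read after 30 min at room temperature.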

[18] = qHTS assay to identify small molecule agonists of the estrogen related receptor (ERR) signaling pathway from Tox21 library (AID 1224849; calls by dose curve; also: nearly all actives have a fitted effect of over 15% in size)
Outline: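 Screening used an NTP-provided ERR luciferase cell line. Compounds in DMSO were added 6 h after seeding and left 18 h at 37 C before a 30 min ONE-Glo step and luminescence reading.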
% is scaled to controls: 0 for no effect and ±100 for the full control effect.

CCCCC/C=C/CC(=O)OC
inactive: outcome [1] | outcome [2] | outcome [3] | outcome [4] | outcome [5] | Potency [6] | outcome [7] | Potency [8] | Potency [9] | outcome [10] | Potency [11] | Potency [12] | outcome [13] | max response [14] -0.743% | Potency [15]

COc1ccc(/C=N/NC(=O)c2ccncc2)cc1OC
inactive: outcome [1] | outcome [2] | outcome [3] | outcome [4] | outcome [5] | Potency [6] | outcome [7] | Potency [8] | Potency [9] | outcome [10] | Potency [11] | Potency [12] | max response [14] -6.3% | Potency [15]

CCCCC(C)C(=O)O (stereo not drawn)
inactive: outcome [1] | outcome [16] | outcome [3] | outcome [4] | outcome [5] | Potency [17] | outcome [18] | outcome [7] | Potency [11] | max response [14] -5.74% | Potency [15]

CCCCCCCC/C=C\CCCCCCCC(=O)OC[C@@H](O)[C@H]1OC[C@H](O)[C@H]1O
inactive: outcome [1] | outcome [2] | outcome [3] | outcome [4] | outcome [5] | Potency [6] | outcome [7] | Potency [8] | Potency [9] | outcome [10] | Potency [11] | Potency [12] | outcome [13] | max response [14] 7.57% | Potency [15]

Cc1ccccc1N1CCN(CCc2nnc3n2CCCC3)CC1
inactive: outcome [1] | outcome [2] | outcome [3] | outcome [4] | outcome [5] | Potency [6] | outcome [7] | Potency [8] | Potency [9] | outcome [10] | Potency [11] | outcome [13] | max response [14] -6.94% | Potency [15]

CCOC(=O)CC#N
inactive: outcome [1] | outcome [2] | outcome [3] | outcome [4] | outcome [5] | Potency [6] | outcome [7] | Potency [8] | outcome [10] | Potency [11] | Potency [12] | outcome [13] | max response [14] -0.316% | Potency [15]

COC(/C=C(\C)CCC=C(C)C)OC
inactive: outcome [1] | outcome [2] | outcome [3] | outcome [4] | outcome [5] | Potency [6] | outcome [7] | outcome [10] | Potency [11] | Potency [12] | max response [14] 4.55%

O=C(O)c1c(Cl)ccc(Cl)c1Cl
inactive: outcome [1] | outcome [2] | outcome [3] | outcome [4] | outcome [5] | Potency [6] | outcome [7] | Potency [8] | Potency [9] | outcome [10] | Potency [11] | outcome [13] | max response [14] 5.49% | Potency [15]

NC(Cc1c[nH]c2ccccc12)C(=O)O (stereo not drawn)
inactive: outcome [1] | outcome [2] | outcome [3] | outcome [4] | outcome [5] | Potency [6] | Potency [8] | Potency [9] | outcome [10] | Potency [11] | outcome [13] | max response [14] 13.4% | Potency [15]

CC(=O)OC(C(=O)c1ccccc1)c1ccccc1 (stereo not drawn)
inactive: outcome [1] | outcome [2] | outcome [3] | outcome [4] | outcome [5] | Potency [6] | outcome [7] | Potency [9] | outcome [10] | Potency [11] | outcome [13] | Potency [15]

Cc1c(C(C)C)c(=O)n(-c2ccccc2)n1C
inactive: outcome [1] | outcome [16] | outcome [3] | outcome [5] | Potency [6] | Potency [17] | outcome [18] | outcome [7] | Potency [9] | outcome [10] | Potency [11] | Potency [12] | outcome [13] | max response [14] 3.94% | Potency [15]

CCCC(C)CC (stereo not drawn)
inactive: outcome [1] | outcome [2] | outcome [3] | outcome [4] | outcome [5] | Potency [6] | Potency [8] | Potency [9] | outcome [10] | Potency [11] | outcome [13] | max response [14] 1.42% | Potency [15]

CCC1Nc2cc(Cl)c(S(N)(=O)=O)cc2S(=O)(=O)N1 (stereo not drawn)
inactive: outcome [1] | outcome [2] | outcome [3] | outcome [4] | outcome [5] | Potency [6] | outcome [7] | Potency [8] | Potency [9] | outcome [10] | Potency [11] | Potency [12] | outcome [13] | max response [14] -2.14% | Potency [15]

NCCc1ccn[nH]1
inactive: outcome [1] | outcome [2] | outcome [3] | outcome [4] | Potency [6] | Potency [8] | Potency [9] | outcome [10] | Potency [11] | outcome [13] | max response [14] 6.3% | Potency [15]

Nc1ccc(/C=C/c2ccc(N)cc2S(=O)(=O)O)c(S(=O)(=O)O)c1
inactive: viability change, negative = cytotoxic [1] 2.38% [at 0.349 µM] | activity change, negative = cytotoxicity [3] -0.74% [at 0.29 µM] | activation (H2AX phosphorylation) [4] -0.0976% [at 0.582 µM] | activation [5] -0.978% [at 0.291 µM] | activity change, negative = cytotoxicity [6] 3.7% [at 0.582 µM] | activity, negative = inhibition [17] 4.28% [at 0.349 µM] | activity change, positive = activation [18] 2.43% [at 0.349 µM] | activity change, negative = cytotoxicity [7] 2.78% [at 0.29 µM] | activity change, negative = cytotoxic [8] 0.295% [at 0.29 µM] | cytotoxicity [9] 5.28% [at 0.29 µM] | activity change, negative = cytotoxic [10] 0.506% [at 0.29 µM] | cytotoxicity increase [11] -0.161% [at 0.29 µM] | activity change, negative = cytotoxicity [12] 2.56% [at 0.29 µM] | max response [14] 2.9% | activity change [15] 0.201% [at 0.29 µM, hits give high values]

CCCCCCCCCCCCCC(=O)OC
inactive: outcome [1] | outcome [2] | outcome [3] | outcome [4] | outcome [5] | outcome [7] | Potency [9] | outcome [10] | Potency [11] | Potency [12] | max response [14] 12.2% | Potency [15]

CCOC(=O)CCc1ccccc1
inactive: outcome [1] | outcome [3] | outcome [4] | outcome [5] | Potency [6] | outcome [7] | Potency [9] | outcome [10] | Potency [11] | Potency [12] | outcome [13] | max response [14] 3.62% | Potency [15]
